Data as given in PubChem BioAssay AID1224921 (Broad Institute, 2016).
Screen size: about 1,400 compounds; about 350 (25%) were called active. About 2% were inconclusive and are not listed. The rule behind the calls is not given here. The list is a sample of the results. Results with a measured potency or affinity are listed apart.

Assay: C. difficile growth inhibition, confirmation, 4-point retest (AID 1224921);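 note: plate controls were DMSO wells for no effect and levofloxacin 16 µg/mL wells for full effect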
Conditions: Clostridioides difficile clinical isolate growth, OD600, 24 h, stronger effect = lower value; at 30 µM unless noted

Max activity, inactive:
CO[C@H]1CN(C)C(=O)c2ccc(NC(=O)C3CC3)cc2OC[C@@H](C)N(Cc2cncnc2)C[C@@H]1C -5.55%, COc1ccc(-c2ccc3n(c2=O)C[C@H]2[C@H](CO)[C@@H](C(=O)N4CCOCC4)[C@@H]3N2C)cc1 -4.95%, CC(C)CC#Cc1ccc2c(c1)O[C@H](CN(C)Cc1ccncc1)[C@H](C)CN([C@H](C)CO)S2(=O)=O 19.2% [at 8 µM], C[C@H]1CN([C@@H](C)CO)C(=O)c2cc(C#CCN(C)C)cnc2O[C@@H]1CN(C)Cc1ccc(C(=O)O)cc1 -11.6% [at 1.95 µM], O=C(Nc1ccc(Cl)c(Cl)c1)N[C@@H]1CC[C@@H](CCn2cc(C3CCCCC3)nn2)O[C@@H]1CO 30.5% [at 0.5 µM], COc1ccccc1CNC(=O)C[C@H]1C[C@@H]2c3cc(NC(=O)NC4CCCC4)ccc3O[C@@H]2[C@@H](CO)O1 12.1%, COc1cccc(C#Cc2ccc3c(c2)O[C@@H](CN(C)C)[C@H](C)CN([C@@H](C)CO)S3(=O)=O)c1 41.9%, CC(C)NC(=O)N(C)C[C@H]1Oc2cc(C#Cc3cccc(F)c3)ccc2S(=O)(=O)N([C@@H](C)CO)C[C@@H]1C 30.3%, C[C@@H]1CN([C@@H](C)CO)S(=O)(=O)c2ccc(C#Cc3cccc(F)c3)cc2O[C@@H]1CN(C)C 8.04%, COc1cccc(C#Cc2ccc3c(c2)O[C@H](CN(C)C)[C@@H](C)CN([C@H](C)CO)S3(=O)=O)c1 8.78%, C[C@H]1CN([C@@H](C)CO)S(=O)(=O)c2ccc(C#Cc3ccccc3F)cc2O[C@@H]1CN(C)C 20.5%, C[C@@H]1CN([C@H](C)CO)S(=O)(=O)c2ccc(C#Cc3ccc(F)cc3)cc2O[C@@H]1CN(C)S(C)(=O)=O -24% [at 1.95 µM], COc1cccc(C#Cc2ccc3c(c2)O[C@H](CN(C)C)[C@H](C)CN([C@@H](C)CO)S3(=O)=O)c1 -8.62% [at 1.95 µM], C[C@H](CO)N1C[C@H](C)[C@@H](CN(C)C)Oc2cc(C#Cc3ccc(F)cc3)ccc2S1(=O)=O 18.3%, CCCN1C[C@@H](C)[C@@H](OC)CN(C)C(=O)c2cc(NC(=O)CC)ccc2OC[C@@H]1C 8.06%, C[C@H](CO)N1C[C@H](C)[C@H](CN(C)C(=O)Nc2cccc(F)c2)Oc2cc(C#CC3(O)CCCC3)ccc2S1(=O)=O 50.2%, Cc1ccc(-c2ccc3c(c2)O[C@H](CN(C)Cc2cccnc2)[C@@H](C)CN([C@@H](C)CO)S3(=O)=O)cc1 36.5%, CO[C@H]1CN(C)C(=O)c2ccc(NC(=O)c3cccc(F)c3)cc2OC[C@H](C)N(C(C)=O)C[C@@H]1C -20.5%, COc1ccc(S(=O)(=O)N(C)C[C@@H]2Oc3ncc(-c4ccc(F)cc4)cc3C(=O)N([C@H](C)CO)C[C@@H]2C)cc1 -7.45%, C[C@H](C(=O)N(C)C[C@H]1OCc2ccccc2-c2ccccc2C(=O)N([C@@H](C)CO)C[C@@H]1C)c1ccccc1 -4.71% [at 0.5 µM], C[C@@H]1CN([C@H](C)CO)C(=O)c2cc(C#CCN(C)C)cnc2O[C@H]1CN(C)Cc1ccccc1F 24.5%, COc1ccc(C#Cc2ccc3c(c2)[C@]2(C(=O)N3)[C@H](C(N)=O)[C@H]3C(=O)O[C@H](c4ccccc4)[C@H](c4ccccc4)N3[C@@H]2c2ccc(O)cc2)cc1 23.8%, NC(=O)[C@H]1[C@@H]2C(=O)O[C@@H](c3ccccc3)[C@@H](c3ccccc3)N2[C@@H](c2ccccc2OCCO)[C@]12C(=O)Nc1ccc(C#CC3(O)CCCCCC3)cc12 16.8% [at 8 µM], CC(=O)N(C)C[C@@H]1Oc2ncc(C#Cc3ccc(F)cc3)cc2C(=O)N([C@H](C)CO)C[C@@H]1C 22.7%, C[C@H]1CN([C@@H](C)CO)C(=O)c2cc(NC(=O)Nc3cccc4ccccc34)ccc2O[C@@H]1CN(C)S(=O)(=O)c1ccccc1 37.2%, CO[C@H]1CN(C)C(=O)c2cc(NS(C)(=O)=O)ccc2OC[C@H](C)N(Cc2ccccn2)C[C@@H]1C 2.2%, CO[C@H](CN(C)Cc1cc(F)ccc1F)[C@@H](C)CN(C(=O)Nc1ccc(F)cc1)[C@@H](C)CO 21.5%, C/C=C/[C@@H](CCn1cc(CCO)nn1)[Si](C)(C)c1ccc(OC)cc1 -14.8% [at 0.5 µM], C[C@H](NC(=O)N(C)C[C@@H]1OCc2ccccc2-c2c(n(C)c3ccccc23)C(=O)N([C@@H](C)CO)C[C@H]1C)c1ccccc1 26.5% [at 8 µM], CN(C)CCCNC(=O)[C@H]1[C@H](CO)[C@H]2Cn3c(ccc(-c4cccc(F)c4)c3=O)[C@@H]1N2C -8.59%, CNC[C@H]1Oc2cc(-c3ccccc3F)ccc2S(=O)(=O)N([C@H](C)CO)C[C@@H]1C 14%, Cc1ccccc1-c1ccc2c(c1)O[C@@H](CN(C)Cc1ccncc1)[C@@H](C)CN([C@@H](C)CO)S2(=O)=O 40.4%, C/C=C/c1cnc2c(c1)C(=O)N([C@@H](C)CO)C[C@@H](C)[C@@H](CN(C)Cc1ccc(F)cc1)O2 19.7%, C[C@H](CO)N1C[C@H](C)[C@H](CN(C)Cc2ccc(C(=O)O)cc2)Oc2ncc(C#CCN(C)C)cc2C1=O -7.61% [at 8 µM], CO[C@@H]1CN(C)C(=O)c2ccc(NC(=O)c3nc4ccccc4s3)cc2OC[C@H](C)N(Cc2cccnc2)C[C@@H]1C -17.1% [at 1.95 µM], CCCN1C[C@H](C)[C@@H](OC)CN(C)C(=O)c2cc(NC(=O)CC)ccc2OC[C@H]1C -10.4% [at 0.5 µM], Cc1ccc(-c2ccc3c(c2)O[C@H](CN(C)Cc2ccncc2)[C@@H](C)CN([C@H](C)CO)S3(=O)=O)cc1 -11.4% [at 8 µM]
